Shown are actives, neighbours in structure and some others; about 5.2% of the full set was active somewhere.
NR3A LBD binder – NR3A (human) ligand-binding domain modulation | AID 1259313 | Tm shift relative to glycine control, % at 25 µM | NR3A LBD differential scanning fluorimetry, Tm shift; 0% = protein alone, 100% = glycine-bound protein | 2.5% of 340,000 active;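 active = melting temperature shift of at least 10% of the positive control shift, at one fixed dose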
esBAF inh – SWI/SNF esBAF complex inhibition; mouse ES cells, Bmi1-luciferase knock-in reporter, 24 h; 100% = twice the neutral-well signal; reporter increase, % at 12.5 µM; 2% of 350,000 active; AID 602393; in the data active = activation above about 40%; inconclusive = no clear call, values can overlap the other calls;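 note: 0% = median of the plate's neutral control wells and 100% = double that signal; a rise in the Bmi1 reporter signal indicates esBAF inhibition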
Vif inh – blocks HIV Vif function | AID 602346 | inhibition, % at 7.49 µM | HEK293T cells, Vif self-association by quenched fluorescence, imaging, 24 h | 0.35% of 340,000 active; in the data active = inhibition above about 50%, passing the limit was not always enough; inconclusive = no clear call, values can overlap the other calls; inactive = below about 31%
SKN-1 inh – blocks SKN-1 activity in C. elegans; C. elegans VP596 Pgst-4::GFP/RFP ratio, acrylamide-induced, 24 h; inhibition, % at 21.8 µM; 0.49% of 360,000 active;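 active = interference check ratio from 0.5 to 1.5 plus GFP to RFP signal ratio inhibition reaching or exceeding a fixed threshold, cut at about 30% in these data, passing the limit was not always enough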
SMARCA2 activ – activators of SMARCA2 function | MG213 cells, MMTV-luciferase reporter, dexamethasone, overnight | activation, % at 9.1 µM | 1% of 370,000 active | AID 652017; in the data active = activation above about 7.8%;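 note: 0% = vehicle wells and 100% = reference activator wells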
NadD block – NadD (S. aureus) enzyme inhibition | purified NadD enzyme, colorimetric absorbance read-out | inhibition, % at 20 µM | 0.78% of 360,000 active | AID 602399; in the data active = inhibition above about 26%
Active calls of the source: *; i = inactive; u = inconclusive; x = no result shown.

SMILES	NR3A LBD binder	esBAF inh	Vif inh	SKN-1 inh	SMARCA2 activ	NadD block
O=[N+]([O-])c1ccc2nc(SCc3ccccc3Cl)sc2c1	-1	6	-7	20	x	2
O=C(Nc1ccc(C(F)(F)F)cc1)N[C@H]1CC[C@@H](CC(=O)N2CCCCC2)O[C@H]1CO	x	5	x	x	x	x
CCN(C[C@H]1[C@@H](c2ccccc2)[C@H](CO)N1CC1CC1)C(=O)c1ccccn1	x	7	x	x	x	x
COC(=O)c1cnn(-c2nc(-c3ccccc3)cs2)c1N	0	65*	-4	3	0	-13
O=C(Nc1cccc(C(F)(F)F)c1)NC1CCCCC1	-4	14	-4	10	4	-2
CC1=CC(=C2N=C(c3ccccc3)OC2=O)C=C(C)O1	3	64*	10	11	-2	-3
Cc1noc(C)c1NC(=O)Nc1ccc2c(c1)C(=O)N([C@@H](C)CO)C[C@H](C)[C@H](CN(C)CC1CCCCC1)OCCCC[C@H](C)O2	x	2	x	x	x	x
CC(=NNc1ccc([N+](=O)[O-])cn1)c1ccc(N)cc1	0	97*	4	-1	1	-3
O=C1c2ccccc2C(=O)N1CCc1c(-c2ccccc2)[nH]c2ccccc12	6	5	x	2	-1	1
Cc1ccc(NC(=S)Nc2ccc(OC(F)F)c(Cl)c2)cc1Cl	38*	15	-11	-2	-1	-3
O=C(Nc1ccc(N2CCCCC2)c(Cl)c1)c1ncn[nH]1	-1	x	-8	28	-2	7
COc1cccc(-c2cnc3c(NC=O)cc(-c4ccc(OC)cc4OC)cn23)c1	x	-43	x	16	3	11
N#Cc1ccc(Cn2nnc(-c3ccc(N4CCOCC4)cc3)n2)cc1	x	x	x	x	2	x
CCN(CC)S(=O)(=O)c1cccc(C(=O)NCC2CCCO2)c1 (stereo not given)	0	-5	-11	4	2	-1
Cn1c(N)c(C(=O)CSc2nn(-c3ccc(F)cc3)c(=S)s2)c(=O)n(C)c1=O	31*	-3	-4	18	-3	1
c1ccc(-n2ncc3c(NCc4ccccn4)ncnc32)cc1	0	24	-5	-20	x	-4
Cc1ccc(S(=O)(=O)NCCC(=O)Nc2ccc(Cl)c(Cl)c2)cc1C	13*	6	-15	8	-1	-7
Nc1nc2ccc(N3CCOCC3)cc2s1	12*	-16	-9	-8	3	2
C[C@@H]1CN([C@@H](C)CO)C(=O)c2cc(NC(=O)C3CCCCC3)ccc2O[C@H]1CN(C)Cc1ccc(C(=O)O)cc1	x	-1	x	x	x	x
O=C(/C=C/c1ccccc1Cl)NCCc1ccc(F)cc1	14*	12	-2	10	6	-11
O=C(C=Cc1cccs1)c1ccc(Cl)s1	-11	8	17	41*	2	-4
CCn1cc(C(=O)NCCc2ccc(Cl)cc2)c(=O)c2cc(S(=O)(=O)N(C)C)ccc21	22*	3	-12	-10	-2	4
O=C(Nc1cc(Br)ccc1O)c1cc(-c2ccc3c(c2)OCO3)on1	-2	46*	21	20	4	13
CCN(Cc1ccccc1)S(=O)(=O)c1ccc(S(=O)(=O)N(Cc2cccc(OC)c2)CC2CCCO2)cc1 (stereo not given)	2	-3	x	4	-1	-1
O=C1OC(c2ccccc2)=C/C1=C/c1cccs1	-24	26*	4	25	0	4
SMILES	NR3A LBD binder	esBAF inh	Vif inh	SKN-1 inh	SMARCA2 activ	NadD block
CCCCCc1ccc2cc(C#N)ccc2n1	x	48*	9	26	2	-5
O=C(Nc1cccc(Cl)c1)Nc1nccs1	31*	40	-7	26	-1	0
C/C=C/c1ccc2c(c1)O[C@H](CN(C)Cc1ccccn1)[C@@H](C)CN([C@H](C)CO)S2(=O)=O	x	3	x	x	x	x
O=C(Nc1ccc([N+](=O)[O-])cc1)c1ccc(S(=O)(=O)N2CCCC2)cc1	11*	-6	7	-2	2	0
Cc1cc2cc(C#N)c(SCC(=O)Nc3nonc3C)nc2cc1C	4	u	79*	-8	0	1
CN(C)c1ccc2nc3ccc(=[N+](C)C)cc-3sc2c1	-4	x	-3	37*	-3	2
O=C1CC(c2ccc(Cl)cc2)CC(=O)C1CS(=O)(=O)c1ccccc1 (stereo not given)	-7	x	1	-5	-4	6
C/C(=N\N=c1/sc2ccccc2n1C)c1ccc(N2CCOCC2)cc1	7	4	9	2	4	-6
S=C(NCCc1ccccc1)Nc1ccc(Br)cc1	33*	x	4	8	1	-5
Oc1ccc(Br)cc1-c1cc(-c2ccco2)[nH]n1	19*	x	18	27	-1	-5
Cc1cccc(NC(=O)CSc2nnc(NC(=O)c3ccc(S(=O)(=O)N4CCOCC4)cc3)s2)c1C	x	x	x	x	0	x
C#CCOCCOCCOCCNc1nc(N2CCN(C(=O)CCCCCCCCCCNC(=O)[C@H](CCCCN)n3cc(C)nn3)CC2)nc(N2CCN(C(=O)CCCCCCCCCCNC(=O)[C@@H]([C@H](C)CC)n3cc(CCCCCN)nn3)CC2)n1	x	-79	i	-23	x	51*
O=C(CSc1nc2nn(-c3ccccc3)c(=O)c-2c2n1CCCCC2)Nc1ccc(F)c(F)c1	1	10	-1	8	-3	39*
CCc1ccc2c(Cl)c(C(=O)N/N=C/c3c[nH]c4ccccc34)sc2c1	24*	9	-6	4	2	26
Cc1noc(C)c1NC(=O)N(C)C[C@H]1OCCCC[C@@H](C)Oc2ccc(N(C)C)cc2C(=O)N([C@H](C)CO)C[C@H]1C	x	-3	x	x	x	x
Cc1ccc(-n2[nH]c(C)c(C=Nc3ccc4[nH]c(=O)[nH]c4c3)c2=O)cc1	-17	x	0	8	-2	-2
O=C(CSc1nc(-c2ccc(F)cc2)nc2c1Cc1ccccc1O2)Nc1cccc(C(=O)O)c1	19*	x	2	-12	1	10
CNC[C@H]1OCCCC[C@H](C)Oc2ccc(NC(=O)Nc3ccc4c(c3)OCO4)cc2C(=O)N([C@@H](C)CO)C[C@@H]1C	x	-4	x	x	x	x
O=C1OC(c2ccccc2)(c2ccc3cc(O)ccc3c2)c2ccccc21 (stereo not given)	10*	-1	3	-9	1	11
COc1cccc(CNc2nc3cc(-c4ccc(C)cc4)sc3c(=O)n2C)c1OC	x	54*	-10	-6	-5	7
c1ccc(-c2nc3ccccc3[nH]2)cc1	-16	72*	-6	97	6	1
C/C=C/c1ccc(OCCCNC)c(OC)c1	1	10	2	2	1	-4
O/N=C(\COc1ccccc1O)c1ccccc1	6	12	4	8	-1	11

Assay outcomes as filed in PubChem BioAssay.
